Measured values reported in the OligoGym collection.

Target: TBC1D7
Test: pooled miR-30 sensor sort-seq; sequence = guide strand
Conditions: shRNA
Also: reference of the scale not given here.

Sequence | sensor-assay potency score (higher = more potent)
TATCTTCTCTGCACTGTTCAGT | 0.23
TAACTTCCCAGACTCCAGCTGA | -0.346
TTACGATACATCATCACCTTGG | 0.3
TTTGTTATCTTCTCTGCACTGT | 0.575
TTGCTCACGATCGCGTCTGAGC | -1.01

Target: TBPL2
Test: as above
Conditions: shRNA

Sequence | sensor-assay potency score (higher = more potent)
TTCCTGGGTAACTTCATCTGGT | -0.0709
ATTTTCTTGCTGCAAGTCGAGA | -1.3
TTTTAGAATAGGATAGATGTTT | -0.912
TATGACAGCAGCAAACCTCTTT | -0.118
TTAAAATCGAGGAATCTGGCAG | 0.087
TACAACTGGGCTGAACAGGGGA | 0.181
ATAAGCAACACAATTCGTGGTT | 0.695
TCTTGCTGCAAGTCGAGACTGC | 0.000545
TACAATTCCACAACATTCTGAA | 0.364
TAAGCAACACAATTCGTGGTTT | -0.141
TACAGTGGAAACTATATTCTGT | 0.659

Target: TBX10
Test: as above
Conditions: shRNA

Sequence | sensor-assay potency score (higher = more potent)
TATCTCTTGTCGTCCAGGGGGA | -0.47
TTGTTGGGGTCTTTCTCCCTGT | -0.814
TTGCTGGCGATTTTCAGCTGGG | -0.663
ATACCTGTATCTCTTGTCGTCC | -0.36
TCACTCTGGACACACGTGGGTT | -1.06
TTCTGATAGGCTGTCACTGCTG | -0.605
TAGCGCTCACTGTCCTTGCGTG | -0.517
TATGGTGCTGGTCGGGTCCTTG | -1.11
TCCAGCTGAACTGTCACTCTGG | -0.454
TTCATCTCCAGCTGAACTGTCA | -0.543
TTGGTGACGATCATCTCAGTGC | -0.282
TGGAGGTGGAAGCTGAAGCTTT | -1.2

Target: TBX15
Test: as above
Conditions: shRNA

Sequence | sensor-assay potency score (higher = more potent)
TTGTACACAGACAAATTCTTGG | -0.17
TTCAGTTCCAATATCATGGAAC | -0.282
TGTCTTTCCACTCTCATCCATT | -1.03
TTGATCATCCAACTCATTGTTG | -0.489
TTTTAATCTGGTAATCTGCTGA | 0.443
TTAGATTACACAGCTGGCTTTC | -0.575
TAGGCTTCCATCTTGCTGTTGC | 0.42
TTAATCTGGTAATCTGCTGATT | -0.87
TTGCTATGTAGTACTGCTGATG | -1.07
TTTCGGTCAATTTTTAATCTGG | -0.172
TACACAGACAAATTCTTGGTGA | 0.47
